Assay [1] is described as follows: NCI Yeast Anticancer Drug Screen. Data for the rad50 strain (AID 155).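 Note: 0% = growth of vehicle-only cultures of the same strain.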 The note with it: S. cerevisiae rad50 strain growth inhibition; at 50.0 µM; active compounds read high. The gist of the method: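 Inhibition values express reduced yeast growth in compound-treated cultures relative to vehicle-treated controls.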
A short description of assay [2]: NCI Yeast Anticancer Drug Screen. Data for the mec2-1 strain (AID 157). The note with it: S. cerevisiae mec2-1 strain, at 50.0 µM, active compounds read high. The gist of the method: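 Each compound was tested on mec2-1 yeast, a strain altered in DNA damage repair or cell cycle control. Growth inhibition is reported relative to vehicle.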
The nature of assay [3]: NCI Yeast Anticancer Drug Screen. Data for the sgs1 mgt1 strain (AID 161).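 Note: 0% = growth of cultures given vehicle only.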 The note with it: S. cerevisiae sgs1 mgt1 strain, at 50.0 µM, active compounds read high. The gist of the method: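 Inhibition of yeast growth, normalised to vehicle-treated controls, is reported for a strain bearing genetic alterations in DNA damage repair.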
Assay [4] can be described thus: NCI Yeast Anticancer Drug Screen. Data for the cln2 rad14 strain (AID 165).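 Note: 0% = growth equal to vehicle treated cultures.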 The note with it: S. cerevisiae cln2 rad14 strain, at 50.0 µM, active compounds read high. The gist of the method: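 Test compounds were added to cln2 rad14 yeast cultures; inhibition of growth was then determined by comparison with vehicle treatment.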
A short description of assay [5]: NCI Yeast Anticancer Drug Screen. Data for the bub3 strain (AID 167). The note with it: S. cerevisiae bub3 mutant strain, at 50.0 µM, active compounds read high. The gist of the method: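 Steps: expose the mutant yeast strain to compound; grow alongside vehicle-treated cultures; measure growth; express inhibition against the vehicle cultures.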
A short description of assay [6]: NCI Yeast Anticancer Drug Screen. Data for the mlh1 rad18 strain (AID 175). The note with it: S. cerevisiae mlh1 rad18 strain growth inhibition; at 50.0 µM; active compounds read high. In outline:
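Inhibition values reflect reduced growth of mutant yeast versus vehicle-treated controls following compound exposure; the mutations affect DNA damage repair.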

The structures appear in SMILES notation. Compounds without any hit were thinned out: in the full panel of roughly 79,000, 15% have a hit. Values without a mark were called inactive. The source made the active and inactive calls. Cut-off read from the data, not from the text of the source: active = growth inhibition above about 70%; inactive = the rest.

With `Oc1nc(-c2ccccc2)sc1-c1ccccc1`, the growth inhibition in assay [1] was -6.05%; in assay [2], 16.9%; in assay [3] it was -0.5%; in assay [4], -24%; in assay [5], -10.7%; in assay [6], -9.15%.

Turning to `COc1ccc(C=O)c(NC(=O)C(C)(C)C)c1`, the growth inhibition in assay [1] was 37.4%; in assay [2] it was 23.9%; in assay [3], 9.8%; in assay [4] it was 1.7%; in assay [5], 23.2%; in assay [6], -13.7%.

Regarding `COc1ccc(N2C(=O)C3c4[nH]c5ccc(C)cc5c4C4CCC(C)CC4C3C2=O)cc1` (configuration not stated), the growth inhibition in assay [1] was -24.2%; in assay [2], -0.6%; in assay [3], 1.65%; in assay [4], -6.9%; in assay [5], -13.3%; in assay [6], -4.55%.

For `Nc1[nH]c(=O)ncc1-c1cccc(Cl)c1`, the growth inhibition is -6.45% in assay [1]; -4.15% in assay [2]; 11.6% in assay [3]; -7.8% in assay [4]; 5.2% in assay [5]; 33.1% in assay [6].

In the case of `N#Cc1nc(Nc2ccc([N+](=O)[O-])cc2)sc1N`, the growth inhibition in assay [1] is 55.1%; in assay [2], 33.8%; in assay [3], 31.1%; in assay [4] it was 36.2%; in assay [5] it was 19.9%; in assay [6], 22.4%.

On to `CC(C)(O)c1ccccc1[S+]1OC(C)(C)c2ccccc21` (configuration not stated), for which the growth inhibition in assay [1] was 27.9%; in assay [2] it was 17.6%; in assay [3], 30.3%; in assay [4], 56.8%; in assay [5], 98.3% (active); in assay [6], 35.8%.

On to `CC(=O)OCC1OC(n2c(-c3ccccc3)c(N=Nc3ccccc3)c(C)c(C#N)c2=S)C(OC(C)=O)C(OC(C)=O)C1OC(C)=O` (configuration not stated), for which the growth inhibition was -14% in assay [1]; -17.4% in assay [2]; -20.2% in assay [3]; 11.5% in assay [4]; 2.55% in assay [5]; 9.75% in assay [6].

`Nc1nc(Cl)nc2c1ncn2C1CCC(CO)O1` (configuration not stated): the growth inhibition in assay [1] was -21.2%; in assay [2], 1.35%; in assay [3], -7.9%; in assay [4], 5.5%; in assay [5] it was 4.15%; in assay [6] it was 16.1%.

With `CC(C)Cc1[nH]nc2c1C(=O)C(Nc1ccccc1)=CC2=O`, the growth inhibition in assay [1] was 22.5%; in assay [2], 25.3%; in assay [3], 12.6%; in assay [4] it was -7.65%; in assay [5], 2.75%; in assay [6], 23.4%.

Consider `Cc1cccc(NC(=O)c2c(Br)c(Br)c(Br)c(Br)c2C(=O)O)c1C`, for which the growth inhibition is 26.9% in assay [1]; -18% in assay [2]; 12.7% in assay [3]; 2.85% in assay [4]; 5.4% in assay [5]; -4.3% in assay [6].

In the case of `CCCCCCc1cc(-c2cc(CCCCCC)nc(N)n2)nc(N)n1`, the growth inhibition in assay [1] is -4.25%; in assay [2], 7.05%; in assay [3], 0%; in assay [4], 4.55%; in assay [5] it was -9.1%; in assay [6], 16.4%.

`NNC(=O)CNc1cccc(Br)c1`: the growth inhibition in assay [1] is -16.1%; in assay [2] it was -24.6%; in assay [3], -6.1%; in assay [4] it was 16.9%; in assay [5] it was -32.4%; in assay [6], -11.4%.

Regarding `C=CC(C)n1cnc2c1c(=O)n(C)c(=O)n2C` (configuration not stated), the growth inhibition was -5.1% in assay [1]; -9.35% in assay [2]; -11.2% in assay [3]; -35% in assay [4]; -5.4% in assay [5]; 2.8% in assay [6].

Regarding `O=C1CSSCC(=O)Nc2ccccc2N1`, the growth inhibition is 6.35% in assay [1]; 0.5% in assay [2]; -0.2% in assay [3]; 16.2% in assay [4]; 19.4% in assay [5]; -4% in assay [6].

Take `O=P(O)(c1ccccc1Br)c1ccccc1Br`: the growth inhibition in assay [1] is 43.5%; in assay [2], 10.6%; in assay [3], 28%; in assay [4] it was 26.2%; in assay [5], 4.65%; in assay [6], 20.2%.

As for `COc1ccc(/C(Nc2ccccc2)=C(\CCl)c2ccccc2)cc1OC`, the growth inhibition in assay [1] was 6.5%; in assay [2], 7.75%; in assay [3], 34.5%; in assay [4], 5.1%; in assay [5], 44.4%; in assay [6], 9.25%.

As for `CCOC(=O)c1c(-c2ccccc2)n2c3c(cccc13)CC2`, the growth inhibition was 6.85% in assay [1]; -5.2% in assay [2]; -6.05% in assay [3]; 6.15% in assay [4]; 6.55% in assay [5]; 27.5% in assay [6].

In the case of `CCOC(=O)CCCCN(CC)CCCCC(=O)OCC`, the growth inhibition in assay [1] is 2.65%; in assay [2], -1.5%; in assay [3], 11.1%; in assay [4], -2.25%; in assay [5], 16.6%; in assay [6], -19.6%.

For `O=C1C(Cl)N(c2ccc(Cl)cc2Cl)C1c1c[nH]c2ccccc12` (configuration not stated), the growth inhibition was -14.4% in assay [1]; -13.9% in assay [2]; -16.7% in assay [3]; 3.05% in assay [4]; 2.95% in assay [5]; -20.4% in assay [6].

As for `Cc1nn(C(=O)c2ccc(Cl)cc2)c2c1C(c1ccc(Cl)cc1)SC(N)=N2` (configuration not stated), the growth inhibition in assay [1] was 9.95%; in assay [2], -21.2%; in assay [3], 31.4%; in assay [4], -24.9%; in assay [5], -19.4%; in assay [6], 12.9%.

As for `CC(C)/C(Cl)=N\OC(=O)Nc1ccc(C#N)cc1`, the growth inhibition was -22.4% in assay [1]; 52% in assay [2]; 51.2% in assay [3]; 11% in assay [4]; 60.1% in assay [5]; 41% in assay [6].

In the case of `CCC(O)C(=O)O` (configuration not stated), the growth inhibition in assay [1] is -28.6%; in assay [2], -26.8%; in assay [3], -20.9%; in assay [4] it was -11.2%; in assay [5], -9.9%; in assay [6], -27.4%.

With `CS(=O)(=O)OC1CCC2CCCC1(C(=O)O)C2` (configuration not stated), the growth inhibition in assay [1] is 2.4%; in assay [2], -6.6%; in assay [3] it was -0.75%; in assay [4] it was -30%; in assay [5] it was -5.2%; in assay [6], 9.25%.

Consider `CC(C)=CCNc1ncnc2c1ncn2CCC#N`, for which the growth inhibition is -24.1% in assay [1]; -6.55% in assay [2]; -16.9% in assay [3]; 5.1% in assay [4]; -35.8% in assay [5]; -21.4% in assay [6].

Consider `CC(=O)c1cccc(NC(=O)Oc2ccc(F)cc2Cl)c1`, for which the growth inhibition in assay [1] is -2.3%; in assay [2], 29.1%; in assay [3] it was 18.8%; in assay [4], -13.6%; in assay [5], 12.9%; in assay [6], -1.8%.

Turning to `O=S(=O)(C(=C(c1ccccc1)c1ccccc1)c1ccccc1)c1ccccc1`, the growth inhibition in assay [1] was 42.1%; in assay [2] it was 99.5% (active); in assay [3] it was 19.9%; in assay [4], 17.8%; in assay [5] it was 6.35%; in assay [6], 68%.

Turning to `O=C(Nc1ccc(C(=O)O)cc1)Nc1nccs1`, the growth inhibition in assay [1] was 16.9%; in assay [2] it was 6.5%; in assay [3], 18%; in assay [4] it was -16.7%; in assay [5], 7.2%; in assay [6], 43.7%.

On to `CN(C)C12CCCCCC1S(=O)(=O)C2` (configuration not stated), for which the growth inhibition was -0.05% in assay [1]; -20.1% in assay [2]; 0.85% in assay [3]; -17.6% in assay [4]; -22.4% in assay [5]; 3.45% in assay [6].

Turning to `O=C(O)CSc1ccn(Cc2ccccc2)c1`, the growth inhibition in assay [1] is -8.15%; in assay [2] it was -18.5%; in assay [3], -43.1%; in assay [4], -22.8%; in assay [5], -56.8%; in assay [6], -22.6%.

Consider `O=C(/C=C/c1ccco1)CCN1CCOCC1`, for which the growth inhibition in assay [1] is 8.15%; in assay [2], -4.6%; in assay [3], 24.8%; in assay [4], -44.1%; in assay [5] it was -7.25%; in assay [6], 13.8%.

Regarding `S=c1nc[nH]c2c1cnn2-c1ccccc1`, the growth inhibition was 5.6% in assay [1]; 19.6% in assay [2]; 54.4% in assay [3]; -13.2% in assay [4]; -7.3% in assay [5]; 40.2% in assay [6].

As for `O=[N+]([O-])c1cccc(C2=NON(c3ncccn3)C3N=CC=CN23)c1` (configuration not stated), the growth inhibition in assay [1] was 11.9%; in assay [2] it was -17.7%; in assay [3] it was 14.3%; in assay [4], -4.9%; in assay [5], -9.65%; in assay [6], 26.1%.

Consider `CCOC(C)C=O` (configuration not stated), for which the growth inhibition in assay [1] was -3.85%; in assay [2], 19.1%; in assay [3] it was -21.4%; in assay [4], -36%; in assay [5] it was -7.6%; in assay [6] it was -25.9%.

For the compound `O=C1CC(=O)N2CCCCC2N1` (configuration not stated), the growth inhibition was -17.7% in assay [1]; -5.15% in assay [2]; -0.25% in assay [3]; -10.9% in assay [4]; 6.4% in assay [5]; -25.7% in assay [6].

Take `c1ccc(CC2(Cc3ccccc3)SCCS2)cc1`: the growth inhibition in assay [1] was -11.7%; in assay [2], 8.45%; in assay [3] it was 6.55%; in assay [4] it was 1.15%; in assay [5] it was -0.6%; in assay [6], -6.05%.

Consider `COc1nn(C)c(=O)c2cccnc12`, for which the growth inhibition in assay [1] was -2.05%; in assay [2], 7.6%; in assay [3] it was -3.1%; in assay [4], -6.25%; in assay [5], 12.6%; in assay [6], 1.2%.

`O=C(O)CCN1CCCS(=O)(=O)C1=O`: the growth inhibition is 11.8% in assay [1]; 8% in assay [2]; -0.35% in assay [3]; 9% in assay [4]; -0.85% in assay [5]; -5.3% in assay [6].

Values taken from PubChem BioAssay (NCI).
